Source: PubChem BioAssay (several laboratories)
tim23-1 inh: growth inhibitors of tim23-1 mutant yeast, primary screen, luminescence, uHTS. S. cerevisiae tim23-1 growth, BacTiter-Glo luminescence, 24 h. inhibition, % at 20 µM. 330,000 compounds, 1.3% hits. AID 463212, 2010;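 active means growth inhibition of the mutant yeast at or above 50%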;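 further: temperature-sensitive mutant grown at 25 °C; plate controls were DMSO-treated mutant yeast for no effect and medium wells lacking yeast for full effect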
PfHsp90 yeast 2: growth inhibition of PfHsp90-expressing yeast, primary screen, antimalarial PfHsp90 inhibitor project, S. cerevisiae, BacTiter-Glo luminescence, single point, set 2. AID 504621, 2011. BacTiter-Glo ATP, 48 h; yeast lacking PDR1 and PDR3 efflux regulators. inhibition, % at 9.4 µM. 310,000 compounds, 0.32% hits;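 active means every replicate shows inhibition above about 80%, whatever the replicate mean, limit read from the data; inconclusive means mean inhibition reaches the set limit but some replicate falls short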;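 further: 0% = DMSO neutral controls and 100% = 20 µM radicicol positive controls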
Calb FLC: C. albicans growth inhibition with fluconazole, primary screen, CaCi-2 strain, Alamar Blue fluorescence | C. albicans CaCi-2 (fluconazole-resistant clinical isolate) + fluconazole, 48 h | growth inhibition, % (concentration not given with the values) | 300,000 compounds, 0.57% hits | AID 1979, 2009;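 active means growth inhibition above about 58% in most replicates, limit read from the data, passing the limit was not always enough; inconclusive means exactly half the replicates above a set limit; inactive means most replicates below a set limit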;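 further: all wells also contain fluconazole at 8 µg/ml as a sub-toxic cotreatment; 0% = median of DMSO wells and 100% = median of geldanamycin control wells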
SKKanGAS inh: S. pyogenes SKKanGAS growth inhibitors in kanamycin, primary screen, streptokinase expression inhibitor project, SKKanGAS strain, BacTiter-Glo luminescence; 6 h; inhibition, % at 7.5 µM; 300,000 compounds, 1.3% hits;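 active means mean replicate score, as percent of positive control median, at least 50; inconclusive means mean below 50 but one replicate at or above 50; inactive means mean and every replicate below 50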;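 further: strain carries kanamycin resistance gene driven by streptokinase promoter and grows in 40 µg/ml kanamycin; loss of luminescence reflects streptokinase promoter inhibition or plain growth inhibition; 0% = median of DMSO wells and 100% = positive control at its reference dose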
TIM10 inh: growth inhibitors of isogenic TIM10 control yeast, primary screen, counter-screen for tim10-1 yeast inhibitor project, luminescence, uHTS; AID 463195, 2010; inhibition, % at 10 µM; S. cerevisiae TIM10 strain growth, BacTiter-Glo luminescence, 24 h; 330,000 compounds, 1.4% hits;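 active means inhibition of 40% or more at the single tested concentration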;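 further: wild-type TIM10 isogenic control strain grown at permissive 25 °C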
tim10-1 inh: growth inhibitors of tim10-1 mutant yeast, primary screen, luminescence, uHTS. AID 463190, 2010. 330,000 compounds, 2.2% hits. inhibition, % at 20 µM. S. cerevisiae tim10-1 ts strain growth, BacTiter-Glo, 24 h;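 active means inhibition of at least 40%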;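 further: mutant grown at 25 °C; 0% = DMSO wells with yeast and 100% = wells holding no yeast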
tim10-1 conf: growth inhibitors of tim10-1 mutant yeast, confirmation, single concentration, luminescence, S. cerevisiae | inhibition, % at 20 µM | shares compounds with tim10-1 inh | 7,400 compounds, 56% hits | S. cerevisiae tim10-1 ts strain growth, BacTiter-Glo, 24 h;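 active means inhibition of yeast growth at or above a set limit in either of two repeat tests at 20 µM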;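 further: tim10-1 mutant grown at permissive 25 °C to find synthetic lethal compounds; 0% = DMSO yeast wells and 100% = medium wells without yeast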
* hit, by the source's call; ? = inconclusive; . = no result given. Most compounds without a hit are left out; they make up all but 4.7% or so of the library.

SMILES	tim23-1 inh	PfHsp90 yeast 2	Calb FLC	SKKanGAS inh	TIM10 inh	tim10-1 inh	tim10-1 conf
CCOC(=O)/C=C/C(=O)Nc1nccs1	34	19	23	17	32	43*	40*
O=[N+]([O-])c1ccc(Sc2nccn2Cc2ccccc2)c([N+](=O)[O-])c1	39	-11	1	1	35	51*	26
Cc1cccc(OCC(=O)Nc2ccccc2N2CCN(C(=O)C(C)C)CC2)c1C	32	.	15	1	30	48*	30*
Cc1ccc2nc(-c3cccnc3)c(Nc3ccccc3C)n2c1	-12	17	13	-2	-13	-13	.
CC(C)(CNCc1ccccc1)NS(=O)(=O)c1ccc(Cl)cc1	1	-16	.	.	14	-2	.
CC(OC(=O)COc1ccc(Nc2ccccc2)cc1)C(=O)N(C)c1ccccc1 (stereo not given)	31	1	-1	0	13	42*	30*
Cc1cc(C(=O)OCC(=O)Nc2ccccc2C(F)(F)F)on1	10	1	.	.	-9	7	.
Oc1cccc(Oc2ncc(C(F)(F)F)cc2Cl)c1	13	-21	-4	-6	24	49*	40*
CCCOc1cccc(-c2cc(C(=O)NNC(=S)NCC)c3ccccc3n2)c1	24	6	84*	-17	33	54*	50*
CN1C(=O)C(O)(CC(=O)/C=C\c2ccc3c(c2)OCO3)c2ccccc21 (stereo not given)	40	12	-22	.	35	42*	28
COc1cccc(-c2nc3ccc(O)cc3c(=O)o2)c1	45	7	7	-3	39	55*	31
CS/C(=N\S(=O)(=O)c1ccc(N)cc1)NS(=O)(=O)c1cccs1	1	-12	-30	-18	6	-1	.
Cc1ccc(S(=O)(=O)NN=C2C3CC4CC(C3)CC2C4)cc1	-3	4	-2	-10	-1	-18	.
CC(C)N1C/C(=C/c2cccnc2)C(=O)/C(=C/c2cccnc2)C1	.	16	.	.	.	.	.
CC(=O)CC(c1ccccc1)S(=O)(=O)c1ccc([N+](=O)[O-])cc1 (stereo not given)	2	16	17	-1	1	4	.
Cc1cnn(-c2cc(Oc3ccccc3)ncn2)c1	-9	-32	0	2	14	49*	26
O=C(NC1CCN(CCc2c[nH]c3ccccc23)CC1)c1ccccc1	21	8	-3	1	12	43*	20
CCCCc1ccc(S(=O)(=O)N2CCN(C(=O)c3ccco3)CC2)cc1	34	5	-6	0	23	52*	32*
c1ccc(C(=C2CCCO2)c2ccccc2)cc1	.	8	.	.	.	.	.
Cc1ccc(-n2nc3c4c(cccc4c2=O)-c2ccccc2-3)cc1	7	.	4	9	19	42*	23
COc1ccc(NC(=O)CSCC(=O)Nc2ccccc2C(=O)N2CCCCC2)cc1	-1	7	.	.	-1	-4	.
COC(=O)CN1C(=S)N(c2ccc(OC)cc2)C(=O)/C1=C/c1ccc(OC)cc1	39	-4	28	-9	27	50*	37*
Cc1nn(CCCC(=O)Nc2cc(Oc3ccc(F)cc3)cc([N+](=O)[O-])c2)c(C)c1[N+](=O)[O-]	32	.	14	14	16	41*	22
COc1cc(C(=O)Nc2ccc(Nc3ccccc3)cc2)cc(OC)c1OC	42	-6	56	4	25	43*	42*
CCN(CC)S(=O)(=O)c1ccc(S(=O)(=O)N2CCN(C(=O)c3ccco3)CC2)cc1	-1	-12	-19	-7	-5	8	.
SMILES	tim23-1 inh	PfHsp90 yeast 2	Calb FLC	SKKanGAS inh	TIM10 inh	tim10-1 inh	tim10-1 conf
COC(=O)c1ccsc1NC(=O)CS(=O)(=O)c1ccccc1	18	.	-1	6	5	21	.
Cc1nc(-c2cccc(NC(=O)c3ccco3)c2)cs1	1	1	73	-3	15	8	.
CN(CC(=O)Nc1cccc(F)c1)C(=O)CC1CCCCC1	17	-20	-12	6	8	4	.
CCCN(C(=O)c1cc(S(=O)(=O)N(C)c2ccc(OCC)cc2)ccc1C)C1CCS(=O)(=O)C1 (stereo not given)	0	15	.	.	6	9	.
CCCN(CC(=O)Nc1cc(Cl)ccc1Cl)C(=O)c1ccccc1SCC(=O)N1CCCC1	8	-30	-1	-11	10	11	.
Cc1ccc2c(c1)c(N=O)c(O)n2Cc1ccc(Cl)cc1	28	3	8	43	30	49*	36*
O=[N+]([O-])c1cc(/C=N/O)ccc1Oc1ccccc1Cl	33	106*	12	1	27	55*	42*
Cc1ccc(C)c(-c2cc(C(=O)NNC(=S)NCC(C)C)c3ccccc3n2)c1	26	-69	-4	22	18	47*	31
CC(/C=N/Nc1ncc(C)c(=O)[nH]1)=C\c1ccccc1	6	-4	53	-6	14	41*	20
C/C=C(/C)C(=O)O[C@@H]1[C@H](OC(C)=O)c2c(ccc3ccc(=O)oc23)OC1(C)C	41	3	-2	8	16	28	.
Oc1[nH]c2c(Cl)cc(Cl)cc2c1N=NC(=S)NCC1CCCO1 (stereo not given)	32	-28	97*	95*	25	46*	20
CC1CCCCN1C(=O)c1cccc(NC2=C(Cl)C(=O)N(Cc3ccccc3)C2=O)c1 (stereo not given)	49	.	.	.	35	51*	35*
COc1cc(SC)ccc1C(=O)Nc1ccc(Br)cn1	0	-9	-10	-20	-9	7	.
COCCCn1c(=O)c2sccc2n2c(CCCC(=O)NCc3ccc(OC)cc3)nnc12	11	11	-16	-10	4	20	.
Cc1cc(OC(=O)c2cc(F)c(F)cc2Cl)nc(C)n1	-10	-8	-7	0	-14	7	.
O=c1cc(-c2ccccc2)nc(Sc2ccc([N+](=O)[O-])cc2[N+](=O)[O-])[nH]1	28	0	0	2	-13	21	.
CCOc1ncccc1C(=O)NC(C)CCc1ccccc1 (stereo not given)	.	13	-1	5	.	.	.
COC(=O)c1cccc(CSc2nc(-c3ccccc3)c(C#N)c(=O)[nH]2)c1	28	16	14	35	18	47*	8
Cc1c(C(=O)N2CCN(Cc3ccc4c(c3)OCO4)CC2)sc2ncnc(N3CCN(c4ccccc4F)CC3)c12	20	-22	-25	40	24	41*	0
